Records with an inconclusive call do not appear. Unmarked numbers belong to inactive results. The source made the active and inactive calls. Calls follow the shape of the dose curve; as a rule, active = well fitted cell-killing curve with a large enough effect; inconclusive = small, poorly fitted or top-dose-only effect, or effect the other way; inactive = flat fitted curve, though single readings scatter.
Assay: Compound cytotoxicity measured by an ATP content assay as a counter-screen for lead compounds in human astrocytes
Conditions: human astrocytes viability, ATP luminescence; series mostly up to 46.1 µM; activity change, negative = cytotoxicity: at the top concentration
Experimental: National Center for Advancing Translational Sciences [NCATS] Johns Hopkins University School of Medicine Florida State University Assay Overview: Many compounds can cause cytotoxicity at high compound concentrations. […] The compound cytotoxicity may also cause side effects or toxicity in human. Thus, the compound cytotoxicity needs to be measured in each cell type and each compound incubation time - same as these in the compound screening assay. The compound cytotoxicity can be measured by cell viability assays such as the ATP content assay. We use an ATP content assay kit for cell viability measurement. It measures ATP content (level) in human astrocytes using a luminescence readout that is proportional to viable cell numbers. Decrease in the luminescence signal after the compound treatment indicates reduced cell viability and cell death caused by compound treatment.
Assay Protocol Summary: The medium for astrocytes contains AM basal medium (ScienCell, Cat.# 1801), AGS (ScienCell, Cat.# 1801), 10% FBS, and 1% Pen/Strep. The ATP content assay kit (PerkinElmer, Cat.# 6016731) was used to determine cell viability. The reagent was reconstituted and prepared as described by the manufacturer. Cells were seeded in 384- or 1536-well assay plates and cultured at 37 C with 5% CO2 for 16 to 20 hours. The typical cell seeding density in the 1536-well plate assay is 350 cells/well in 3 ul medium for astrocytes in the tissue cultured treated/PDL coated plates. Compounds were added to cells and incubated for a specific time such as 6, 24, or 72 hours before addition of the reagent mixture of the ATP content assay kit at 1:1 ratio. After incubation at room temperature for 10 minutes, the luminescence intensity in assay plates was measured using a ViewLux plate reader (PerkinElmer). […] The percentage inhibitions of the decreased cell viability by small molecules were then calculated that indicate compound cytotoxicity.

Compound	activity change, negative = cytotoxicity [%]	Potency
COc1cccc2c1C(=O)c1c(O)c3c(c(O)c1C2=O)C[C@@](O)(C(=O)CO)CC3OC1CC(N2CCOC(OC)C2)C(O)C(C)O1 (some centres undefined)	-2.9	
COP(=S)(OC)SCN1C(=O)c2ccccc2C1=O	-1.28	
O=C1C=CC[C@@H]2[C@H]3CCCN4CCC[C@@H](CN12)[C@@H]34	11	
COC1(CS(=O)c2ccccc2)CCN(CCc2c[nH]c3ccc(F)cc23)CC1 (centres undefined)	6.46	
O=C(Nc1ccc(Br)cc1)c1cc(Br)cc(Br)c1O		15.5 µM (active)
O=C1CCC[C@@H]2[C@H]3CCCN4CCC[C@@H](CN12)[C@@H]34	13.7	
Cc1ccc([N+](=O)[O-])[c]2c1[O][Hg]2		3.08 µM (active)
CC(C)[N+](C)(CCC(C(N)=O)(c1ccccc1)c1ccccc1)C(C)C	5.53	
O=c1c2ccccc2[se]n1-c1ccccc1		9.75 µM (active)
CC(C)N[C@@H]1CCn2c(=O)[nH]c3cccc(c32)[C@@H]1O	14.5	
CN1CC[C@@]2(C)c3cc(OC(=O)Nc4ccccc4)ccc3N(C)[C@@H]12	10.3	
Oc1ccc([C@H]2CNCc3c2ccc(O)c3O)cc1O	10	
CC[n+]1c(-c2ccccc2)c2cc(N)ccc2c2ccc(N)cc21	14.2	
CC(O)CN1CCN(CC(=O)[O-])CCN(CC(=O)[O-])CCN(CC(=O)[O-])CC1.[Gd+3] (centres undefined)	13.1	

Reference: PubChem BioAssay AID1224861 (National Center for Advancing Translational Sciences (NCATS), 2016)
